Assay outcomes (PubChem)
Rab9 promoter act = activators of Rab9 promoter; AID 485297; hit rate 2.8% among 320,000; Potency, µM (doses to about 9.22 µM), for the others: at the top dose activation, negative = inhibition, usual class: activators; Huh7 Rab9 promoter-luciferase reporter, luminescence, 24 h; also: % of control where 0% means no effect; nearly all actives have a fitted effect of over 60% in size
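Luciferase signal after 10 min detection reagent at ambient indicates Rab9 promoter upregulation; stably transfected Huh7 cells were treated 24 h with compound in DMSO at 37 °C, 5% CO2.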
ELG1 genotoxic = inducers of genotoxicity in HEK293T ELG1-luciferase cells; HEK293T ELG1-luciferase reporter, luminescence, 16 h; Potency, µM (series often up to 46 µM), without a hit: top-dose activity change, positive = activation, hits mostly activators; hit rate 1.3% among 330,000; AID 504466; also: % of control where 0% means no effect; nearly all actives have a fitted effect of over 60% in size
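After overnight (16 hr) compound treatment at 37 °C, ELG1-luciferase HEK293T cells were lysed with ONE-Glo; luminescence quantified 30 min later at room temperature.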
SMN2 splice up = SMN2 splice variant enhancement; HEK293 SMN2-luciferase splicing reporter, luminescence, 30-36 h; AID 1458; hit rate 2.8% among 210,000; Potency, µM (highest dose often 46.1 µM), without a hit: at the top dose activity change, positive = activation, most hits filed as activators; also: % of control where 0% means no effect; nearly all actives have a fitted effect of over 55% in size
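qHTS luciferase splicing reporter: luminescence rises when SMN2 exon 7 is included in transfected HEK293 cells. Compound exposure lasted 30-36 h at 37C, with 4.5 mM final sodium butyrate as control, followed by a ONE-Glo read.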
FLuc modulator = inhibits or activates purified firefly luciferase, miR-21 counter-screen. P08659. purified FLuc, Km substrates, luminescence inhibition. Potency, µM (top dose mostly 57.5 µM), inactives show at the top dose activity change, negative = inhibition, actives largely listed as inhibitors. hit rate 6.9% among 360,000. AID 588342;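 also: plate controls were vehicle for no effect and reference inhibitor for full effect; nearly all actives have a fitted effect of over 55% in size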
Target sequence (P08659 whole entry, looked up): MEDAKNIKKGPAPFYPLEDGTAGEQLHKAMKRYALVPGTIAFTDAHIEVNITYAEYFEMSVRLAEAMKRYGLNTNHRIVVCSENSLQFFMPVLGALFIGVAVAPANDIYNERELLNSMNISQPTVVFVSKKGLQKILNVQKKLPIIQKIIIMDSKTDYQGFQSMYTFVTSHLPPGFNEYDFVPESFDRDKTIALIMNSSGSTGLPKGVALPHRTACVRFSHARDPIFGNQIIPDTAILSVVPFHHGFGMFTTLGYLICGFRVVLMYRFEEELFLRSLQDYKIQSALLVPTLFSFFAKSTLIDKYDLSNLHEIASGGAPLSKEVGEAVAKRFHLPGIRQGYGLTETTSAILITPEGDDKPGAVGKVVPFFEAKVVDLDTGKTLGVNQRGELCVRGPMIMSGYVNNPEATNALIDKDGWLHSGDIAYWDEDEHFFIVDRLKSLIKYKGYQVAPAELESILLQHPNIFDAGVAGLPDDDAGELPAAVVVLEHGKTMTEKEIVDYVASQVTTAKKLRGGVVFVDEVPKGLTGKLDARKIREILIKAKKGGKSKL
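Purified P. pyralis luciferase (10nM final) with 10uM D-luciferin and 10uM ATP (Km levels) in 50mM Tris acetate pH 7.5, 10mM Mg acetate, 0.01% Tween-20, 0.05% BSA; qHTS 6-point titration, ~60 µM downward; luminescence read.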
NPC1 prom act = activators of NPC1 promoter; Huh7 NPC1 promoter luciferase reporter, 24 h; Potency, µM (titrated, usually from 9.22 µM), without a hit: top-dose activation, hits mostly activators; hit rate 2.4% among 320,000; also: % of control where 0% means no effect; nearly all actives have a fitted effect of over 60% in size
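Luminescence read-out of NPC1 promoter-driven luciferase in stably transfected Huh7 cells; compounds delivered in DMSO and left 24 h at 37C, 5% CO2, qHTS titration format.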
Luc counter = Kinase-Glo luciferase inhibition (counter-screen). hit rate 0.28% among 200,000. Kinase-Glo luciferase, ATP luminescence, 8 min. Potency, µM (series often up to 38.3 µM), for inactives: at the highest dose activity change, negative = inhibition, actives largely listed as inhibitors. Q27757; also: % is scaled to controls: 0 for no effect and ±100 for the full control effect; nearly all actives have a fitted effect of over 60% in size
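Compounds were added to a substrate mix at pH 7.2 (50 mM imidazole, 10 uM ATP, within the enzyme's linear range), followed by Kinase-Glo detection reagent; luminescence was measured after 8 minutes at ambient temperature.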
The depositor's hits bear a star; ? = inconclusive; · = no result given; [ ] = dose if it differs, or a comment. Shown are actives, neighbours in structure and some others; about 7.5% of the full set was active somewhere. Calls follow the shape of the dose curve; as a rule, active = well fitted curve in the direction sought with a large enough effect; inconclusive = small, poorly fitted or top-dose-only effect, or another doubt; inactive = no such curve, though single readings can be large; an effect the other way counts as inactive or inconclusive. Potency is read from the fitted curve at half-maximal effect.

SMILES	Rab9 promoter act	ELG1 genotoxic	SMN2 splice up	FLuc modulator	NPC1 prom act	Luc counter
O=C(Nc1ccc2nc(SCC(=O)N3CCOCC3)sc2c1)c1ccc(Cl)cc1	·	·	·	11µM*	·	·
[Cl][Pd][Cl].[S-]C1=C2N=CN[C-]2[NH+]=C[N-]1.[S-]c1ncnc2[nH]cnc12	·	·	-6%[9.22 µM]	·	·	-1%[7.66 µM]
CC(=O)O/C(=C1/C[C@H]2[C@@H]3CC=C4C[C@@H](OC(C)=O)CC[C@]4(C)[C@@H]3CC[C@]2(C)C1=O)C(F)(F)F	·	·	-3%[9.22 µM]	·	·	-5%[7.66 µM]
CC(=O)Nc1ccccc1C(=O)OCC(=O)c1ccc2ccccc2c1	·	-11%	·	12µM*	26%	-1%
c1cc(CCN2CCCCC2)ccn1	·	·	-17%[9.22 µM]	·	·	-10%[7.66 µM]
Nc1ccccc1C(=O)OCC(=O)c1ccc2c(c1)OCCO2	3.2µM*	?	-22%	0.076µM*	2.8µM*	11µM*
NC[C@@H](Cc1ccccc1)P(=O)(O)O	·	·	2%[9.22 µM]	·	·	-5%[7.66 µM]
C[C@H]1COC2=C1C(=O)C(=O)c1c2ccc2c1CCCC2(C)C	14%	13%	·	21µM*	-2%	·
O=C(O)C(Oc1nc(=S)[nH]c(=S)[nH]1)(c1ccc(Cl)cc1)c1ccc(Cl)cc1	·	·	1%[9.22 µM]	·	·	-1%[7.66 µM]
CN(C(=O)Oc1ccc(Cl)c2cccnc12)c1ccccc1	-1%	-3%	-16%	-8%	-2%	-5%
CCSCC[C@H](N)C(=O)O	·	·	-2%[9.22 µM]	·	·	-2%[7.66 µM]
COC(=O)C(O)(c1ccc(NC(=O)Oc2ccccc2)cc1)C(F)(F)F (stereo unspecified)	-1%	2%	18%	15µM*	1%	-2%
C/C(=N\NC(=O)c1ccccc1O)c1c(O)n(Cc2ccccc2)c(=O)[nH]c1=O	-3%	4%	·	11µM*	-3%	·
CC(C)(C)c1ccc(C(=O)C2CCCN(Cc3ccon3)C2)cc1 (stereo unspecified)	?	15%	·	17µM*	?	·
CN1C[C@H](C(=O)N[C@@]2(C)O[C@@]3(O)[C@H]4CCCN4C(=O)[C@@H](Cc4ccccc4)N3C2=O)C=C2c3cccc4[nH]cc(c34)C[C@@H]21	·	·	-3%[9.22 µM]	·	·	-8%[7.66 µM]
Cc1ccc(/C=C/C(=O)C2C(=O)c3ccccc3C2=O)cc1	?	?	10µM*	0.19µM*	?	-12%
O=C(CSc1nnc(NC(=O)c2ccccc2[N+](=O)[O-])s1)NCc1ccco1	19%	13%	·	13µM*	2%	·
CC[C@H](CO)Nc1nc(NCc2ccccc2)c2ncn(C(C)C)c2n1	·	·	18µM*	·	·	-2%
OC(c1ccccc1)(c1ccccc1)C1CCCN1 (stereo unspecified)	3.2µM*	?	19%	12µM*	-37%	-8%
O=C(Oc1ccc2ccccc2c1Cl)N1CCCC1	2µM*	2.1µM*	13µM*	12µM*	2.8µM*	-3%
COc1cc2c(cc1OC)C1C(=O)c3c(cc4c(c3O)C=CC(C)(C)O4)OC1CO2 (stereo unspecified)	·	·	-58%	·	·	-2%
N#Cc1cc2c(nc1SCC(=O)Nc1cccc(F)c1)C1CCN2CC1	·	·	6.3µM*	-7%	·	·
COc1ccc(NC2=NCC(C)S2)cc1 (stereo unspecified)	14%	5%	21%	-5%	2%	-1%
Cc1onc(-c2ccccc2)c1C(=O)NC1C(=O)N2C(C(=O)O)C(C)(C)S[C@@H]12 (stereo partly specified)	·	·	6%	·	·	0%
CCOc1ccc(NCc2cccn2-c2nnc(N3CCC(C(=O)NCC(C)c4ccccc4)CC3)s2)cc1 (stereo unspecified)	·	·	-63%	0%	·	·
O=C(/C=C/c1c[nH]c2ccccc12)c1c(O)n(CCc2ccccc2)c(=O)[nH]c1=O	-3%	0%	·	13µM*	-1%	·
CN(C)C(=O)Oc1ccc2ccccc2c1Cl	15%	?	-24%	?	14%	-1%
